PubChem BioAssay AID2685 (National Center for Advancing Translational Sciences (NCATS), 2010)
In all, about 320,000 compounds went through this assay and about 2,100 (0.66%) were called active. Roughly 53% stayed inconclusive and do not appear here. Calls come from the whole dose curve; as a rule, active = well fitted inhibition curve with a large enough effect in the signal ratio, with a control signal flat (not every such curve was filed as active); inconclusive = small, poorly fitted or top-dose-only effect, or effect the other way, or a change in a side signal; inactive = flat fitted curve, though single readings scatter; the % refers to the signal ratio. The entries come from a sample that favours actives as a whole.

Test: qHTS Assay for Lipid Storage Modulators in Drosophila S3 Cells;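 for cell number change: cells counted by Cell Tracker Red CMTPX staining in the red channel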
Conditions: BODIPY lipid droplet fluorescence, 18-24 h, cells fed with added oleic acid; cell number change: measured here: cell count max response; series mostly up to 46.1 µM
Method in brief: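 Laser-scanning cytometry quantifies lipid droplet accumulation (500–530 nm total intensity; droplet/cell object ratio) in oleic acid-fed (400 uM added) Drosophila S3 cells treated with a concentration series. 20 uM Triacsin C defined 100% inhibition.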
Potency is the fitted concentration of half-maximal effect.

Row | SMILES | Potency | cell number change
1 | O=C1OCc2ccc(NC(=O)c3ccccc3C(=O)O)cc21 | inactive | 2.9%
2 | Cc1cc(=O)oc2c(C)c(OCC(=O)N3CC[C@@]4(O)CCCC[C@H]4C3)ccc12 | 16.4 µM (active) | 2.59%
3 | COc1cccc(C(=O)Nc2nnc(-c3ccccc3)s2)c1 | inactive | 0.556%
4 | COc1cc(OC)c(CN2CCCCCCC2)cc1Br | 29.1 µM (active) | -11.5%
5 | CN(C)c1ccc(NC(=O)CN2CCC(N3CCCCC3)CC2)cc1 | 23.1 µM (active) | -25.9%
6 | CCCCNC(=O)CN(c1cc(C(F)(F)F)ccc1Cl)S(C)(=O)=O | inactive | 5.68%
7 | CS(=O)(=O)N1CCC(C(=O)NCC2CCCO2)CC1 (stereo unspecified) | 2.31 µM (active) | -2.74%
8 | CC(=O)Nc1ccc(SCC(=O)c2c(N)n(Cc3ccccc3)c(=O)n(C)c2=O)cc1 | inactive | 14.5%
9 | CC(=O)NCCC(=O)Nc1nc(-c2ccccc2Cl)cs1 | inactive | 
10 | COc1ccc(NC(=S)NNC(=O)CNc2ccc(Cl)cc2)cc1 | inactive | 
11 | COc1cc(C(=O)N2CCN(C)CC2)cc(OC)c1OC | inactive | -9.94%
12 | O=C(Nc1ccc(F)cc1)N1CCCCCC1 | inactive | 7.77%
13 | COc1ccccc1CN1CCN(Cc2nc(Cc3ccccc3)no2)CC1 | inactive | -11.2%
14 | Cc1occc1C(=O)N/N=C/c1sc(N2CCOCC2)nc1-c1ccccc1 | inactive | -21.3%
15 | CC(C)NC(=O)C(=O)Nc1cc2c3c(c1)CCC(=O)N3CCC2 | 11.6 µM (active) | -25.7%
16 | CCN(CC)CCCNC(=O)c1[nH]c(C)c(C(=O)NC2CCCCC2)c1C | 25.9 µM (active) | -5.4%
17 | O=C(Cc1ccc(Cl)cc1)NNC(=O)C1CC=CCC1C(=O)O (stereo unspecified) | 18.4 µM (active) | 
18 | Clc1cccc(NC2=NCCC2)c1 | 25.9 µM (active) | -7.84%
19 | Cc1ncc(CO)c(/C=N/NC(=O)c2ccc(O)cc2)c1O | inactive | 19.8%
20 | Cc1ccc(NC(=O)CCc2c(C)nn(-c3ccc(N4CCCCC4)nn3)c2C)cc1 | inactive | 
21 | O=C1Nc2ccc(Cl)cc2C12OCCCO2 | inactive | 13.2%
22 | COc1ccc(CC(=O)NNC(=O)COc2ccc(Br)cc2C)cc1OC | inactive | 1.07%
23 | COc1ccc(OC)c(NS(=O)(=O)c2ccc(Cl)nc2)c1 | inactive | 7.58%
24 | COCCN(C(=O)CCC(=O)Nc1nccs1)C(C(=O)NC(C)(C)C)c1ccc(F)cc1 (stereo unspecified) | inactive | 9.66%

Row | SMILES | Potency | cell number change
25 | O=C(Nc1cccc(NC(=O)c2ccc([N+](=O)[O-])o2)c1)c1ccco1 | 5.8 µM (active) | 19.2%
26 | Cc1ccc(NC(=O)CS(=O)CC(=O)N(CC(=O)NC(C)(C)C)c2cccc(C)c2C)cc1 (stereo unspecified) | inactive | 1.3%
27 | O=C1C(=O)c2ccccc2C(O)=C1C1CCC(c2ccc(Cl)cc2)CC1 (stereo unspecified) | 4.11 µM (active) | -0.693%
28 | COc1ccccc1C(=O)C1CCCN(Cc2cccc3nccnc23)C1 (stereo unspecified) | inactive | 15%
29 | CCN(CC)CC(=O)Nc1cccc2c1C(=O)c1ccccc1C2=O | inactive | 7.09%
30 | CC1CC(C)CN(CCCNC(=O)c2ccc(N3CCCC3=O)cc2)C1 (stereo unspecified) | inactive | -12.7%
31 | Cc1nc2ccc(NS(=O)(=O)c3ccc(F)cc3)cc2s1 | inactive | 20%
32 | CC(C)Cn1c(/C=N/Nc2nc3ccccc3[nH]2)nc2ccccc21 | inactive | -7.46%
33 | Cc1ccc(S(=O)(=O)C2(C(=O)N3CCN(c4cc(C)ccc4C)CC3)CC2)cc1 | inactive | 
34 | COC(=O)COc1ccc(NC(=O)Cn2nc(-c3ccccc3)c3ccccc3c2=O)cc1 | inactive | 0.0736%
35 | COC(=O)[C@@H](Cc1ccc(O)cc1)NC(=O)[C@H]1CCC(=O)N1C(=O)OCc1ccccc1 | inactive | -3.5%
36 | CCN(CC)S(=O)(=O)c1ccc(C(=O)/C=C/c2ccc(-c3ccc([N+](=O)[O-])cc3)o2)cc1 | inactive | 6.91%
37 | COc1cc2ccccc2cc1C(=O)NC(=S)Nc1ccc(C(=O)O)cc1 | 18.4 µM (active) | -28.9%
38 | CCn1nc(NS(=O)(=O)c2ccc(NC(C)=O)cc2)c2cc3ccccc3nc21 | inactive | -12.4%
39 | O=C(CCc1c[nH]c2ccccc12)N1CCCCCCC1 | inactive | -19.1%
40 | COc1cc(C(=O)NCC(=O)NC(C)CCc2ccccc2)cc(OC)c1OC (stereo unspecified) | inactive | -6.74%
41 | O=C(CN1CCN(S(=O)(=O)c2ccccc2)CC1)Nc1ccccc1C(=O)c1ccccc1 | inactive | 4.18%
42 | CCOc1ccc(N(CC(=O)NC2CC3CCC2C3)S(=O)(=O)c2ccccc2)cc1 (stereo unspecified) | inactive | 16.1%
43 | CCOc1ccc(NC(=O)CNS(=O)(=O)c2c(C)cc(C)cc2C)cc1 | 0.92 µM (active) | 
44 | CC(=O)N1CCN(c2nc3ccc([N+](=O)[O-])cc3s2)CC1 | inactive | -3.82%
45 | O=C(N/N=C/c1ccco1)c1cc(C2CC2)nc2ccccc12 | inactive | -1.9%
46 | C/C(=C\c1cc2ccccc2o1)C1Nc2cccc3cccc(c23)N1 | inactive | 7.96%
47 | CCSc1nnc(NC(=O)c2nc(S(=O)(=O)Cc3ccc(F)cc3)ncc2Cl)s1 | inactive | -9.14%
48 | CCn1cc([N+](=O)[O-])c(C(=O)N2CCOCC2)n1 | inactive | -13.3%

Row | SMILES | Potency | cell number change
49 | Cc1cc(Br)ccc1NC(=O)CNC(=O)CSc1ncccn1 | inactive | -9.9%
50 | O=C(CSc1nncs1)Nc1ccc(Cl)cn1 | inactive | -5.79%
51 | CC(=O)OCCc1c(C)nc2nc[nH]n2c1=O | 29.1 µM (active) | -16.2%
52 | COc1ccc(S(=O)(=O)N2CCOC2CNC(=O)C(=O)NCc2ccncc2)cc1 (stereo unspecified) | inactive | -15.1%
53 | O=C(Nc1cccc(NC(=O)c2ccc(Br)o2)c1)c1ccccc1 | inactive | -12.9%
54 | CC(C)c1nc2ccccc2n1CCC(=O)O | 16.4 µM (active) | -4.05%
55 | O=C(CCCn1c(=O)c2sccc2n(CC(=O)NCC2CCCO2)c1=O)NCc1ccco1 (stereo unspecified) | inactive | 3.33%
56 | Oc1ccccc1-c1nc(NCc2ccccc2)c2ccccc2n1 | inactive | 2.04%
57 | Nc1c(Cl)cc(C2=NCCn3nc4cc([N+](=O)[O-])ccc4c32)cc1Cl | 5.17 µM (active) | 13.3%
58 | COc1cc(C(=O)NCCOc2cc(C)cc(C)c2)cc(OC)c1OC | inactive | 3%
59 | COc1ccc(-n2ncc(C(=O)NC3CC3)c2C2CCN(C(=O)OC(C)(C)C)CC2)cc1 | 9.2 µM (active) | -6.59%
60 | O=C(OCC(=O)N(C1CCCCC1)C1CCCCC1)c1ccc(O)cc1 | inactive | 3.31%
61 | COc1ccc(CNC(=O)C2CCCN(c3ncnc4c3nc3n4CCCCC3)C2)cc1 (stereo unspecified) | inactive | 3.46%
62 | CC1(C)Cc2c(cnn2-c2ccc(F)cc2)C(NC(=O)C2=NNC(=O)CC2)C1 (stereo unspecified) | inactive | 
63 | Cc1ccc(S(=O)(=O)N2CCCN(S(=O)(=O)c3ccc(C)cc3)CC2)cc1 | inactive | -15.5%
64 | Cc1ccc(S(=O)(=O)N2CCCCC2CCNC(=O)C(=O)NCc2ccccc2)cc1 (stereo unspecified) | inactive | 
65 | Cc1ccc(S(=O)(=O)NCc2ccccc2)cc1C(=O)N(C)CC(=O)Nc1c(Cl)cccc1Cl | inactive | 
66 | NC(Cc1ccccc1)C(O)(c1ccccc1)c1ccccc1 (stereo unspecified) | inactive | -20.2%
67 | Cc1ccnc(NC(=O)c2ccc([N+](=O)[O-])s2)c1 | 11.2 µM (active) | -22%
68 | CCOC(=O)c1sc(=S)n(-c2ccccc2)c1N | inactive | -17.5%
69 | COc1ccc(-c2nc(=S)[nH][nH]2)cc1 | inactive | -14.6%
70 | COC(=O)CCC(=O)NN1C(=O)c2ccccc2C1=O | inactive | 9.79%
71 | COc1ccc(C2CC(=O)N(CC(=O)NCC3CCCO3)c3ccccc3S2)cc1 (stereo unspecified) | inactive | 0.213%
72 | Cc1nc(S(=O)(=O)N2CCN(C3c4ccccc4-c4ccccc43)CC2)cn1C | inactive | 19.2%

Row | SMILES | Potency | cell number change
73 | Cc1ccccc1-n1ncc2c1CC(C)(C)CC2NC(=O)CSc1ccncc1 (stereo unspecified) | 0.461 µM (active) | -2.05%
74 | COc1ccccc1CCNC(=O)c1cc(-c2ccncc2)nc2ccc(Br)cc12 | inactive | -14.5%
75 | COc1cc(/C=C2\CC/C(=C\c3ccc(OCCO)c(OC)c3)C2=O)ccc1OCCO | 16.4 µM (active) | 11.6%
76 | CCN(CC)c1nc(-c2ccc(C(=O)NN)cc2)nc(-c2ccc(C(=O)NN)cc2)n1 | inactive | 26.3%
77 | C=CCNC(=O)c1ccc(Sc2ccc(C)cc2)c([N+](=O)[O-])c1 | inactive | -8.5%
78 | O=C(O)Cc1sc(Nc2cccc3ccccc23)nc1-c1ccccc1 | 0.092 µM (active) | 25.4%
79 | COC(=O)c1cc(NC(=O)CN2CCN(C(C)=O)CC2)cc(C(=O)OC)c1 | inactive | 15.4%
80 | COc1ccccc1NC(=O)N1CCCC1C(=O)NCc1ccccc1 (stereo unspecified) | inactive | -7.89%
81 | Cc1ccccc1NC(=O)CCc1nnc2ccc(N3CCC4(CC3)OCCO4)nn12 | inactive | 15.5%
82 | O=C(c1ccccc1)N1N=C(c2ccco2)CC1c1cccs1 (stereo unspecified) | inactive | 16.1%
83 | COc1ccc(C(=O)NNC(=O)CCCCC(=O)NNC(=O)c2ccc(OC)cc2)cc1 | inactive | -8.93%
84 | CC(=O)NC(Cc1ccccc1)C(=O)OCC(=O)c1ccc(F)cc1 (stereo unspecified) | inactive | 
85 | CC1CCN(C(=O)c2ccc3c(c2)NC(=O)/C(=C/c2ccccc2)S3)CC1 | inactive | 3.29%
86 | O=C(CCN1CCCCCC1)Nc1cccc(F)c1 | 25.9 µM (active) | -13.4%
87 | COCC(=O)Nc1cc(=O)n(C)c(=O)n1C | inactive | 
88 | Cc1ccc(/C=N/NC(=O)Cc2c(F)cccc2Cl)s1 | inactive | 13.4%
89 | COc1ccc(-c2csc(NC(=O)c3cccc(N4C(=O)CCC4=O)c3)n2)cc1OC | inactive | 19.9%
90 | NC(=O)c1c(NC(=O)c2ccccc2)sc2c1CCC2 | inactive | -24.3%
91 | Cc1ccccc1C(=O)NC1CCN(C(=O)Nc2ccc(F)cc2)CC1 | inactive | 8.56%
92 | N#Cc1ccccc1OCC(=O)Nc1ccc2c(c1)OCCCO2 | inactive | 0.833%
93 | Cc1ccc(S(=O)(=O)N(C)C)cc1NC(=O)COC(=O)c1ccc2c(c1)OCCO2 | inactive | -1.35%
94 | Cc1ccc(S(=O)(=O)N2CCN(CC(=O)Nc3ccccc3C(=O)NC3CC3)CC2)cc1 | inactive | -13.8%
95 | CC1CCCCC1NC(=O)CN1C(=O)NC(Cc2ccccc2)(Cc2ccccc2)C1=O (stereo unspecified) | inactive | 27.7%
96 | O=C(CSc1nc2ccccc2[nH]1)N1CCCCC1 | inactive | 1.09%
